Screening data from PubChem BioAssay.
Compounds with a hit are over-represented: about 19% of the library has one in this group of screens.
DT40 TDP1 no CPT: qHTS for Inhibitors of human tyrosyl-DNA phosphodiesterase 1 (TDP1): qHTS in cells in absence of CPT. AID 686978, 2013. Potency, µM (titrated, usually from 46.2 µM), for the others: at the top dose activity change, negative = growth inhibition, actives largely listed as inhibitors. DT40 Tdp1-/- hTDP1 cells, no CPT, ATP luminescence, 48 h. hit rate 15% among 420,000; note: potency is the fitted concentration of half-maximal effect; nearly all actives have a fitted effect of over 55% in size
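Growth kinetics read by CellTiter-Glo luminescence after ≥48 hr at 37 °C. Cells: DT40 Tdp1-/- stably carrying human TDP1, 400 per well, compound exposure in the absence of CPT (DMSO vehicle).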
IL-1B inflam inh: qHTS for Inhibitors of Inflammasome Signaling: IL-1-beta AlphaLISA Primary Screen. THP-1 LPS/ATP IL-1B secretion, AlphaLISA, 16 h; stronger effect = lower value. activity change, % at 57.5 µM. hit rate 4.7% among 360,000; in the data active = activity change below about -50%; inconclusive = mostly about -30% to -49%
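Secreted IL-1B measured by AlphaLISA bead assay after 16 h compound exposure of THP-1 cells; compounds (final up to 57.5 uM) added 1 h before LPS (250 ng/mL) and ATP (1.25 mM) stimulation; lower signal means less secretion.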
Giardia kill: Small Molecules that selectively kill Giardia lamblia: qHTS | hit rate 0.15% among 340,000 | Giardia lamblia trophozoite viability | activity change, % at 7.66 µM, hits read low; in the data active = activity change below about -80%; inconclusive = between about -30% and that limit;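 note: parasites exposed to compound for two days anaerobically before the ATP read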
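Luminescent ATP signal served as the viability read-out, measured 15-30 min after adding ATP detection reagent to trophozoites that had been incubated with compounds for 48 hrs at 37 deg C anaerobically at 100 cells/well.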
DT40 TDP1 CPT: qHTS for Inhibitors of human tyrosyl-DNA phosphodiesterase 1 (TDP1): qHTS in cells in presence of CPT; chicken DT40 Tdp1-/-;hTDP1 cells + 20 nM CPT, ATP luminescence, 48 h; hit rate 12% among 420,000; Potency, µM (titrated, usually from 46.2 µM), without a hit: top-dose activity change, negative = growth inhibition, actives largely listed as inhibitors; AID 686979, 2013; note: potency is the fitted concentration of half-maximal effect; nearly all actives have a fitted effect of over 55% in size
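Chicken DT40 Tdp1-/- cells complemented with human TDP1, 400 cells/well, exposed to compounds plus 20 nM camptothecin for at least 48 h at 37 C; viability read as ATP content by CellTiter-Glo luminescence.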
ELG1 repair inh: qHTS screen for small molecules that inhibit ELG1-dependent DNA repair in human embryonic kidney (HEK293T) cells expressing luciferase-tagged ELG1. HEK293T ELG1-luciferase reporter, luminescence, 16 h; DNA damage induced by 5-fluorouridine. Potency, µM (doses to about 46.1 µM), without a hit: at the highest dose activity change, negative = inhibition, usual class: inhibitors. hit rate 2.3% among 330,000. AID 504467, 2011; note: potency is the fitted concentration of half-maximal effect; nearly all actives have a fitted effect of over 55% in size
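DMSO vehicle served as the neutral condition. Each well held 2,000 cells given 5-fluorouridine plus compound; after 16 hr at 37 °C/5% CO2, ONE-Glo was added and luciferase measured 30 min later.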
TDP1 inh: qHTS Assay for Inhibitors of Tyrosyl-DNA Phosphodiesterase (TDP1); recombinant TDP1, AlphaScreen DNA substrate cleavage; Potency, µM (series often up to 130 µM), without a hit: top-dose activity change, negative = inhibition, hits mostly inhibitors; hit rate 0.28% among 350,000; note: potency is the fitted concentration of half-maximal effect; nearly all actives have a fitted effect of over 40% in size
Target sequence (Q9NUW8 whole entry, looked up): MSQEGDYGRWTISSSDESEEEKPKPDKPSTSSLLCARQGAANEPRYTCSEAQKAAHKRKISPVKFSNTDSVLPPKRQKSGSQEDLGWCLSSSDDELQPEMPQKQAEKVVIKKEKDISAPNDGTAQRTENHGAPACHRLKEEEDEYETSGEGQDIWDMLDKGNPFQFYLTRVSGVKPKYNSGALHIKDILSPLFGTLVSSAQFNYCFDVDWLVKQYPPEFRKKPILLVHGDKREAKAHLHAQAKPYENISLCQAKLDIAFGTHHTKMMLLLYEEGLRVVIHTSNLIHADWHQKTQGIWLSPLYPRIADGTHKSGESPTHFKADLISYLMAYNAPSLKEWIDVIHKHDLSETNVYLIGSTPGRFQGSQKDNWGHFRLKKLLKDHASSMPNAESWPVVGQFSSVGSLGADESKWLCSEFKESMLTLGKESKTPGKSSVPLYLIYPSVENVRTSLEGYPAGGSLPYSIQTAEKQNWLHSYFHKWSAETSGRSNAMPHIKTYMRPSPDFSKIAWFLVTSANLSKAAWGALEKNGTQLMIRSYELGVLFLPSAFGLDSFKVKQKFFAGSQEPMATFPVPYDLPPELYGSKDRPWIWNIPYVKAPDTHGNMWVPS
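Tdp1 1 nM final; 15 min RT w/ cpd; substrate 15 nM, 5 min; beads 10 ug/ml, 10 min; AlphaScreen read. Neg ctrl: no enzyme.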
* = called active by the depositor; ? = inconclusive; . = no result given; [ ] = dose if it differs, or a comment. Unless noted, calls come from the whole dose curve; as a rule, active = well fitted curve in the direction sought with a large enough effect; inconclusive = small, poorly fitted or top-dose-only effect, or another doubt; inactive = no such curve, though single readings can be large; an effect the other way counts as inactive or inconclusive. % is set by controls: 0 for no effect and ±100 for the full control effect.

SMILES | DT40 TDP1 no CPT | IL-1B inflam inh | Giardia kill | DT40 TDP1 CPT | ELG1 repair inh | TDP1 inh
Cc1nc(N2CCCC2)ncc1C(=O)NCc1cccc(Cl)c1 | -4.6% | . | . | -25.4% | . | -6.2%
CCS(=O)(=O)N1N=C(c2cccc(NS(C)(=O)=O)c2)CC1c1ccc(C)cc1 (centres undefined) | -18.1% | 16.5 | 2.8 | 10.4% | -5.6% | 0.0%
COc1ccc(Br)cc1/C=N/NC(=O)c1ccc(COc2ccc3c(c2)CCC3)o1 | ? | -8.3 | 12.8 | -7.7% | ? | 4.0%
COc1ccc(-c2cn(-c3ccc(C)c(Cl)c3)c(=S)[nH]2)cc1OC | ? | ? | -10.6 | ? | 12.2% | .
O=C(Cc1ccc(NC(=O)C2CCN(C(=O)c3ccccc3)CC2)cc1)Nc1cccc(C(=O)N2CCCCC2)c1 | -17.0% | 0.6 | -24.2 | -19.4% | . | .
COc1ccc(-n2nc(C(=O)N(C)c3cc(Cl)ccc3OC)c3c4ccccc4n(C)c3c2=O)cc1 | ? | . | . | ? | . | 2.3%
O=C(COc1cccc2c1CCN(Cc1ccc(Cl)cc1)C2=O)N1CCOCC1 | ? | ? | 10.0 | ? | 11.6µM* | 8.9%
CCc1c2c(nc3ccc4c(c13)OCCO4)-c1nc3ccccc3c(=O)n1C2 | . | . | -13.2 | . | . | 2.6%
COc1cc(OC)c(S(=O)(=O)Nc2ccc(C)cn2)cc1NC(C)=O | 1.3% | 26.2 | -16.4 | -0.1% | 0.3% | -3.4%
COc1ccc(CNC(=O)c2ccc(C)cc2)cc1 | . | . | -21.7 | . | . | 0.3%
CC1=C(C(=O)OCc2ccccc2)C(c2ccccc2OS(=O)(=O)c2ccc([N+](=O)[O-])cc2)NC(=O)N1CCCC(=O)O (centres undefined) | -9.3% | 9.2 | -12.9 | -19.4% | . | .
CC(=O)Nc1ccc(S(=O)(=O)Nc2nc3ccccc3nc2Nc2ccc3ccccc3c2)cc1 | ? | 11.3 | -4.3 | ? | 5.2% | -5.3%
Cc1nn2c(N3CCN(C(=O)c4ccco4)CC3)cc(C(C)(C)C)nc2c1-c1ccccc1 | ? | -25.7 | 4.5 | ? | -4.5% | 2.1%
COc1ccc(CCn2c(=O)c3cccnc3n(Cc3ccc([N+](=O)[O-])cc3)c2=O)cc1OC | 16.4µM* | 8.2 | -11.5 | ? | 15.5% | 0.0%
CCOc1ccc(S(=O)(=O)NCCCl)cc1 | ? | 10.9 | 3.2 | -29.1% | 15.6% | 3.6%
COc1cccc(CNc2sc3c(c2C(=O)Nc2ccc(OC)cc2OC)CCC3)c1 | 20.6µM* | . | . | 13µM* | . | 6.6%
COc1ccc2[nH]c3c(=O)n(/N=C/[C@H]4C(C)C=C(C)CC4C)c(=O)[nH]c3c2c1 (some centres undefined) | 16.4µM* | -58.2* | 21.0 | 18.4µM* | ? | 2.9%
Cc1ccccc1Nc1nn2c(=O)c3ccc(C(=O)NCc4cccs4)cc3nc2s1 | 13µM* | . | . | 16.4µM* | . | .
Cc1cc(=O)oc2c(C)c(OCC(=O)NC3CCN(Cc4ccccc4)CC3)ccc12 | ? | ? | -6.2 | ? | -6.4% | 1.6%
O=C(Nc1cccc(Nc2ccccc2)c1)c1cnn2c1NC(=C1CC1)C=C2C(F)F | 14.1µM* | . | . | 4.47µM* | . | .
COCCn1c(SCC(=O)c2c[nH]c3ccccc23)nc2cc(C(=O)NCC(C)C)ccc2c1=O | -19.4% | . | . | ? | . | -2.6%
CCOc1cccc(/C=N/NS(=O)(=O)c2ccc(C)c([N+](=O)[O-])c2)c1O | -2.5% | 64.8 | 2.3 | 6.2% | 8.7% | 5.3%
Cc1ccc(NC(=O)C(=O)NCCN2CCN(C(=O)C(c3ccccc3)c3ccccc3)CC2)cc1 | 18.4µM* | ? | -6.5 | 18.4µM* | ? | 2.0%
C=CCc1c(C)nc2nc(SCC(=O)Nc3ccc(OCC)cc3)nn2c1C | -21.5% | . | . | 1.5% | . | 7.8%
CCOc1nc(Nc2ccc([N+](=O)[O-])cc2)nc(NC(C)(C)C)n1 | -7.6% | -26.0 | -19.6 | 6.7% | ? | 2.7%
SMILES | DT40 TDP1 no CPT | IL-1B inflam inh | Giardia kill | DT40 TDP1 CPT | ELG1 repair inh | TDP1 inh
Cc1cccc(CSC2=CS(=O)(=O)c3ccccc3N2)c1 | 23.1µM* | -5.4 | 3.9 | ? | -1.6% | 7.5%
O=C(NCC(=O)N1CCN(C(=O)c2ccccc2)CC1)c1ccc(Cl)cc1Cl | -5.4% | 0.0 | 2.8 | -2.4% | 5.9% | 2.0%
COc1ccccc1-c1cn(-c2ccccc2)c(=S)[nH]1 | 20.6µM* | 8.0 | 15.7 | ? | ? | .
CCOc1ccccc1CN1CCc2nc(N3CCN(c4ccccc4F)CC3)ncc2C1 | 20.6µM* | . | . | 16.4µM* | . | 6.2%
CCNc1ccc(S(=O)(=O)N2CCOCC2)cc1NCC(=O)Nc1cccc(Br)c1 | 2.59µM* | -14.4 | . | 7.31µM* | . | .
Cc1ccc2nc(SCC(=O)NCC3Cc4cc(-c5ncccc5C)ccc4O3)[nH]c2c1 (centres undefined) | ? | . | . | 3.4%[9.04 µM] | . | .
CCCOc1ccc2oc(=O)c3c(c2c1)CCCN3C(=O)CN1CCCC(C(=O)OCC)C1 (centres undefined) | 23.1µM* | 9.6 | 31.5 | ? | 9.1% | 2.0%
CN(C)/C=N/c1c(C#N)cnn1-c1ncnc2sc(-c3ccccc3)cc12 | 18.4µM* | -15.7 | -1.8 | 20.6µM* | 18.4µM* | 2.9%
Cc1c(C(=O)N/N=C/c2ccncc2)no[n+]1[O-] | 3.7% | 15.3 | ? | 1.9% | ? | 9.6%
CC(=O)c1cccc(NC(=O)c2ccc(-n3cncn3)c3ccoc23)c1 | ? | -15.1 | . | ? | . | .
Cc1noc(C)c1C(=O)N1CCC2(CC1)CN(c1ccccn1)C2 | -3.3% | . | . | 4.5% | . | .
CN(C)c1ncc2nc(-c3cc(F)cc(F)c3)c(=O)n(Cc3cccs3)c2n1 | ? | . | . | -26.0% | . | .
O=C(Nc1ccc2c(c1)OCCO2)c1ccc(Cl)cc1 | 20.6µM* | -12.3 | -16.8 | ? | ? | .
Cc1cc(C)nc(-n2nc(C)c3c2N(Cc2ccccc2)C(=O)CC3c2ccc(Cl)cc2)n1 (centres undefined) | ? | . | . | 16.4µM* | . | 1.6%
O=C1CCC=C1C(O)c1ccc(Cl)cc1 (centres undefined) | . | . | . | . | . | 8.1%
CC(=O)Nc1ccc(S(=O)(=O)NCc2ccc(C(=O)NCCN(C)Cc3ccccc3)cc2)cc1 | -28.8% | -8.1 | . | -28.6% | . | .
Cc1noc(C)c1C(=O)N1CCC2(CC1)CCN(c1cccc(-c3ccccc3)c1)CC2 | 4.61µM* | . | . | ? | . | .
CC(c1ccco1)N(C(=O)C12CC3CC(CC(C3)C1)C2)c1ccccn1 (centres undefined) | ? | 2.0 | -7.2 | 20.6µM* | -7.9% | 0.0%
CCOC(=O)C1CCN(C(=O)c2ccc(-n3ccc4ccccc43)s2)CC1 | 20.6µM* | . | . | ? | . | 0.0%
CCCCOC(=O)c1cccc(NC(=O)/C=C/c2ccccc2Cl)c1 | 20.6µM* | . | . | ? | . | 0.4%[12.3 µM]
